IL1B secr inh: inflammasome signaling inhibition, IL-1 beta readout; THP-1 LPS/ATP IL-1B secretion, AlphaLISA, 16 h; stronger effect = lower value; activity change, % at 57.5 µM; hit rate 4.7% among 360,000; in the data active = activity change below about -50%; inconclusive = mostly about -30% to -49%; also: % is scaled to controls: 0 for no effect and ±100 for the full control effect
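THP-1 cells pretreated 1 hr with compounds (up to 57.5 uM final), then stimulated with LPS (250 ng/mL final) plus ATP (1.25 mM final); secreted IL-1B measured by AlphaLISA after 16 hr, decreased signal indicating inhibition.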
DT40 TDP1 CPT: growth inhibition of DT40 Tdp1-/-;hTDP1 cells with camptothecin (screen for TDP1 inhibitors). Potency, µM (highest dose often 46.2 µM), for inactives: top-dose activity change, negative = growth inhibition, actives largely listed as inhibitors. chicken DT40 Tdp1-/-;hTDP1 cells + 20 nM CPT, ATP luminescence, 48 h. hit rate 12% among 420,000. AID 686979; also: potency is read from the fitted curve at half-maximal effect; % is scaled to controls: 0 for no effect and ±100 for the full control effect; nearly all actives have a fitted effect of over 55% in size
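Chicken DT40 Tdp1-/- cells stably complemented with human TDP1 were seeded at 400 cells/well in medium containing 20 nM camptothecin, exposed to pin-transferred compounds, and grown at 37 °C for at least 48 hr. Viability was read as ATP luminescence.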
TDP1 cell noCPT: qHTS for Inhibitors of human tyrosyl-DNA phosphodiesterase 1 (TDP1): qHTS in cells in absence of CPT; hit rate 15% among 420,000; Potency, µM (titrated, usually from 46.2 µM), for inactives: top-dose activity change, negative = growth inhibition, most hits filed as inhibitors; DT40 Tdp1-/- hTDP1 cells, no CPT, ATP luminescence, 48 h; also: potency is read from the fitted curve at half-maximal effect; % is scaled to controls: 0 for no effect and ±100 for the full control effect; nearly all actives have a fitted effect of over 55% in size
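Growth kinetics read by CellTiter-Glo luminescence after ≥48 hr at 37 °C. Cells: DT40 Tdp1-/- stably carrying human TDP1, 400 per well, compound exposure in the absence of CPT (DMSO vehicle).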
TGFb SMAD3 inh: inhibitors of TGF-b signaling; HepG2 CAGA-GFP TGF-b/SMAD3 reporter, GFP fluorescence, 18 h; TGF-beta stimulated, 500 pg/mL final; Potency, µM (highest dose often 46.1 µM), for the others: at the top dose activity, negative = inhibition, hits mostly inhibitors; hit rate 1.2% among 410,000; AID 588855; also: potency is read from the fitted curve at half-maximal effect; % is scaled to controls: 0 for no effect and ±100 for the full control effect; nearly all actives have a fitted effect of over 65% in size
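Inhibition was scored as loss of TGF-beta-induced (500 pg/mL final, 18 hours, 37 degrees C) GFP in HEPG2 cells carrying a CAGA-GFP reporter, in DMEM with 1% FBS. Well GFP was summed per cell; Activity was normalised to unstimulated and stimulated DMSO wells, then concentration-response fitting.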
ASM inhibitor: human S-ASM enzyme inhibition; Potency, µM (highest dose often 57.5 µM), for the others: top-dose activity change, negative = inhibition, most hits filed as inhibitors; hit rate 0.006% among 340,000; placental ASM, HMU-PC fluorogenic substrate, 60 min; AID 504937; also: potency is read from the fitted curve at half-maximal effect
Target sequence (P17405 47-631 limits assumed): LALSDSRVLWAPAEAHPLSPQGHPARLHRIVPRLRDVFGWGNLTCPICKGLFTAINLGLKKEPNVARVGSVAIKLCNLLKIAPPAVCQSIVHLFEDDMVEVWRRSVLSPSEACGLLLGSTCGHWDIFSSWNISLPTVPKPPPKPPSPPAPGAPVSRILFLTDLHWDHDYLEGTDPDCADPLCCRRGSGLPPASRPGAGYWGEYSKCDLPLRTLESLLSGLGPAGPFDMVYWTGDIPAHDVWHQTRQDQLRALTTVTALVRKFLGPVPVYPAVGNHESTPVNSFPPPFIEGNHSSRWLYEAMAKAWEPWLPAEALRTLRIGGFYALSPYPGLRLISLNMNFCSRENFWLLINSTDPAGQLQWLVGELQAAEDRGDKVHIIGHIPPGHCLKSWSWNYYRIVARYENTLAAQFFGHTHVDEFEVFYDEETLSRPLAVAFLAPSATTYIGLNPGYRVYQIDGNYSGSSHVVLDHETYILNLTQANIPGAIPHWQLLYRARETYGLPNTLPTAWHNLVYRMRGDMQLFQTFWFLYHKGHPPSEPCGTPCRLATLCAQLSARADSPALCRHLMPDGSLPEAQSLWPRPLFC
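Fluorogenic HMU-PC substrate (9 uM final) is turned over by placental ASM in 60 min at 37 C after a 10 min compound preincubation. Reaction ended by alkaline stop (pH 10), with fluorescence read at 386/447 nm.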
HepG2 tox: counter-screen for TGF-b inhibitors: cytotoxicity in HepG2 cells. HepG2 CAGA-GFP viability, ATP luminescence, 18 h. Potency, µM (series often up to 46.1 µM), for the others: at the highest dose activity change, negative = cytotoxicity, actives largely listed as cytotoxic. hit rate 0.76% among 410,000; also: potency is read from the fitted curve at half-maximal effect
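CellTiter-Glo luminescence gave cytotoxicity after 18 hours at 37 degrees C. The cells were HepG2 CAGA-GFP in 1% FBS DMEM, stimulated with 500 pg/mL TGF-beta after compound addition. %Activity was normalised to no-cell wells (complete cell-killing) and DMSO (no toxicity), and curves were fitted and classified.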
Numbers without * were called inactive; i = inactive; ? = inconclusive; . = not tested or not shown; ! = not confirmed by another sample. Shown are actives, neighbours in structure and some others; about 19% of the full set was active somewhere. Unless noted, calls follow the shape of the dose curve; as a rule, active = well fitted curve in the direction sought with a large enough effect; inconclusive = small, poorly fitted or top-dose-only effect, or another doubt; inactive = no such curve, though single readings can be large; an effect the other way counts as inactive or inconclusive.

SMILES | IL1B secr inh | DT40 TDP1 CPT | TDP1 cell noCPT | TGFb SMAD3 inh | ASM inhibitor | HepG2 tox
CCOC(=O)N1CCN(c2c(F)cc3[nH]c(=S)[nH]c3c2Br)CC1 | 26.9 | ? | 18.4µM* | -0.7% | -6.5% | -15.7%
Cc1ccc(Sc2cc(C(=O)NCCCN(C)C)c3ccccc3n2)cc1 | -69.3* | -10.9% | ? | 10.2% | -1.9% | -14.3%
COc1ccc(-n2cnc3cc(C(=O)NCC4CCCO4)ccc32)cc1 (stereo unspecified) | -7.3 | -8.6% | 20.5% | -0.2% | 3.1% | -6.3%
COc1ccccc1Cc1nc2ccccc2nc1SCC(=O)NCCc1ccccc1 | . | -16.3% | -21.7% | 1.0% | . | -14.6%
O=C(NN1CCOCC1)c1cc(-c2ccncc2)nc2ccccc12 | 16.1 | -7.4% | -28.6% | -4.8% | 3.0% | 7.6%
CC1(C(=O)NCc2cccc(C(F)(F)F)c2)CCN1Cc1ccc(-c2ccccc2)o1 (stereo unspecified) | -18.9 | ? | ? | ? | . | -93.4%
Cc1oc(-c2cccc(Cl)c2)nc1CN1CCCC(C(=O)NC(C)c2ccc3c(c2)OCCO3)C1 (stereo unspecified) | ? | 20.6µM* | 11.6µM* | ? | -5.4% | -33.3%
Cc1cc(Br)ccc1NC(=O)CNC(=O)c1cnn(C)c1 | 0.1 | -14.0% | -15.0% | 13.5% | -1.5% | -2.9%
CCN(CC)S(=O)(=O)c1ccc(N2CCCCS2(=O)=O)cc1 | . | -15.1% | -22.6% | -11.3% | . | -0.6%
Cc1cccc(S(=O)(=O)c2cn(Cc3ccccc3)c3cc(N4CCC(C)CC4)c(F)cc3c2=O)c1 | . | 5.8µM* | 8.2µM* | -12.0% | . | 1.6%
COc1ccc(OC)c(NC(=O)C23CC4CC(C2)CC(n2cnc(Br)n2)(C4)C3)c1 | 2.6 | 11.2µM* | 10µM* | 4.2% | 1.1% | -42.6%
Cc1nc(-c2ccc(C(=O)Nc3cccc(Br)c3)cc2)cs1 | -25.0 | ? | 20.6µM* | -2.0% | -8.0% | -34.0%
CNc1nc(N)nc(-c2cc(Cl)ccc2OC)n1 | -5.4 | -7.2% | -2.0% | 7.1% | 8.6% | -19.5%
COc1ccc(C(=O)NCCCC2CCCC2)cc1OC1CCN(C(C)C)CC1 | -21.7 | 16.4µM* | 16.4µM* | -6.5% | . | -28.7%
CCN(c1ccc(C)cc1C)S(=O)(=O)c1nnc(NC(=O)CC(C)C)s1 | . | ? | ? | 0.0% | . | -20.6%
N#C/C(=C\c1cccc(O)c1)C(=O)N1CCCCC1 | -73.4* | 15.1% | ? | 12.8% | 0.6% | -14.7%
COc1ccc(OC)c(N=c2ssnc2Cl)c1 | -6.9 | 11.6µM* | 11.6µM* | 9.7% | -1.0% | -27.5%
COc1ccc(-c2cc(C(=O)NNC(=O)c3csc(N4CCOCC4)n3)c3ccccc3n2)cc1 | -15.1 | -26.1% | ? | 0.9% | -3.0% | 14.9%
O=C(CN1CCN(CC(=O)Nc2ccccc2Cl)CC1)Nc1ccc2c(c1)OCCO2 | -8.4 | ? | 23.1µM* | -4.3% | 4.1% | -39.5%
COC(=O)c1ccc2nc(C3CCCCC3)c(Cc3ccc(OC)cc3C)n2c1 | -29.0 | ? | ? | -14.4% | . | -12.4%
COc1ccc(CN2CCC[C@]3(N[C@H](c4ccc(C)cc4)[C@@H]4C(=O)N(Cc5ccccc5)C(=O)[C@@H]43)C2=O)cc1 | -21.6 | ? | ? | -12.2% | . | -10.1%
CCc1nc2c(OCc3ccccc3C)cccn2c1N(C)C(=O)C(C)C | 114.2 | 18.4µM* | 16.4µM* | -1.6% | . | 0.3%
CCOC(=O)N1CCc2c(sc3c2c(=O)n(-c2ccc(CC)cc2)c(=O)n3Cc2cccc(OC)c2)C1 | . | 13µM* | ? | -18.7% | . | -8.7%
CCCCCn1c(=N)c(S(=O)(=O)c2ccccc2)cc2c(=O)n3cccc(C)c3nc21 | . | . | . | -0.5% | . | -6.2%
Cn1c(=O)c(-c2ccccc2)nc2cnc(N3CCOCC3)nc21 | . | -7.9% | -24.6% | . | . | .
SMILES | IL1B secr inh | DT40 TDP1 CPT | TDP1 cell noCPT | TGFb SMAD3 inh | ASM inhibitor | HepG2 tox
Nc1cc(N)cc(Cc2ccccc2)c1 | -16.2 | -13.3% | -10.5% | 22.2% | . | -16.0%
Cc1ccc(C(c2nnnn2Cc2ccccc2)N2CCN(Cc3ccccc3)CC2)cc1 (stereo unspecified) | ? | ? | 16.4µM* | 0.0% | -1.0% | -1.2%
O=C(Nc1cccc(Cl)c1)NC1(C(=O)NCc2cccs2)CCCCC1 | -5.4 | 20.6µM* | 25.9µM* | -13.5% | 6.8% | -29.1%
O=C(O)c1cccc2c1Cc1cc([N+](=O)[O-])ccc1-2 | ? | -17.4% | ? | 9.5% | -0.7% | 18.9%
Nc1nonc1-c1nc2ccccc2n1Cc1ccccc1 | ? | ? | 29.1µM* | -4.8% | -8.5% | -23.6%
CCOC(=O)N1CCC(N(C(=O)Nc2ccccc2)C(C)CC)CC1 (stereo unspecified) | 4.8 | ? | ? | -25.6% | 4.8% | -0.4%
CC12CCC=CC1C(c1ccc(/C=C/c3ccccc3)cc1F)N(Cc1ccccc1)C2=O (stereo unspecified) | . | . | . | -4.8% | . | -33.2%
COc1cccc(OC)c1CN1CCC2(CCC(CNC(=O)c3ccccc3)O2)CC1 (stereo unspecified) | . | 8.6% | -23.5% | . | . | .
Cc1nc(-c2cccc(NC(=O)c3cccs3)c2)cs1 | 10.7 | -22.9% | ? | 0.7% | 2.1% | -9.9%
Cc1cccc(-c2nc(SCC(=O)NCC3CCCO3)c3c(=O)n(C)c(=O)n(C)c3n2)c1 (stereo unspecified) | . | -6.7% | 0.1% | 2.1% | . | -3.9%
O=C(N(c1ccccn1)c1ccccn1)C12CC3CC(CC(C3)C1)C2 | 33.0 | 0.3% | -1.7% | -1.3% | 0.1% | -13.4%
O=C1C=C(c2c(O)ccc3ccccc23)c2ccccc2C1=O | -116.8* | 1.16µM* | 1.16µM* | 2.82µM* | -11.1% | 12.6µM*
COc1ccc(C(NC(=O)C2CCN(C/C=C/c3ccc(OC(C)=O)c(OC)c3)CC2)c2ccccn2)cc1 (stereo unspecified) | -17.3 | ? | 20.6µM* | -15.9% | . | -32.6%
CCN(CC(=O)Nc1ccccc1C(F)(F)F)C(=O)CCc1c(C)[nH]c(=O)c(C#N)c1C | 11.3 | -1.4% | -7.6% | 1.0% | 0.4% | -8.2%
CCOc1ccccc1NC(=S)N1CCCCCC1 | 19.1 | ? | ? | 3.3% | 6.7% | 7.2%
COc1ccc(/C=C/C(=O)NCC2COc3ccccc3O2)c(OC)c1 (stereo unspecified) | -59.4* | -30.0% | ? | -2.3% | -0.5% | 15.7%
CCc1c(C(=O)Nc2ccccc2C(N)=O)csc1C | 3.5 | -19.7% | -10.8% | -28.4% | 1.8% | 0.0%
CC(C)Cc1ccc(S(=O)(=O)Nc2ccc3[nH]c(=O)[nH]c3c2)cc1 | 9.1 | 16.4µM*! | 25.9µM* | 0.6% | -2.7% | -11.1%

Source: PubChem BioAssay (National Center for Advancing Translational Sciences (NCATS))
